Compound activity from PubChem BioAssay.
A1 inh: inhibitors of the anti-apoptotic protein A1, read as caspase activation; actives 0.066% (n = 330,000); MEF A1-2A-BIM cells, Caspase-Glo 3/7 luminescence, 3 h; percent of clofoctol response, vehicle zero; caspase activation, % (no concentration beside the values);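 active = over half of replicate activation scores above 10%, or exactly half above 10 with the replicate mean above 10; inconclusive = replicate mean below 10 yet half the replicates above 10; inactive = over half of replicates below 10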
NTR1 ag: activates human neurotensin receptor 1. activation, % at 20 µM. NTR1-U2OS beta-arrestin-GFP spot imaging, agonist mode. P30989. actives 0.17% (n = 330,000);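 active = activation at or above 40% of the spot to cytoplasm intensity ratio, with at least 20 cells analyzed; inconclusive = wells under 20 cells, flagged as cytotoxic or low count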
Target sequence (P30989 whole entry, looked up): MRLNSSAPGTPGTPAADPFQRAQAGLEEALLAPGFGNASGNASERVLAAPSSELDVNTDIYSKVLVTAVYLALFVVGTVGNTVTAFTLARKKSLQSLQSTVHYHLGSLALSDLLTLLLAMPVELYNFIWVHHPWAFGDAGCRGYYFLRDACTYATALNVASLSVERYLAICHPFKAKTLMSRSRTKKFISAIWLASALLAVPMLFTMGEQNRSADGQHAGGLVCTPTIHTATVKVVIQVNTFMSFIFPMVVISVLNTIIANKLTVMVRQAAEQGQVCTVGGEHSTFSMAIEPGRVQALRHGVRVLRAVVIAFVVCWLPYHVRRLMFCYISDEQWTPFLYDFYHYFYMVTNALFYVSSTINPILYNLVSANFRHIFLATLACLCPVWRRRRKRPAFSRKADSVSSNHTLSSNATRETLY
Beta cell apopt: beta cell apoptosis inhibition; INS-1E cytokine-induced death, ATP luminescence, 48 h; percent of positive-control rescue, neutral wells zero; protection from apoptosis, % (no concentration beside the values); actives 0.8% (n = 300,000); AID 435005;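 active = Every replicate reaches about 75%, or at least half do and their mean reaches it too, limit read from the data; inconclusive = At least half of replicates reach the limit but their mean does not; inactive = Under half of replicates reach the limit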;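 also: higher means more ATP so stronger rescue from cytokine killing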
697 NFkB inh: inhibitors of the PMA/ionomycin-induced NF-kB reporter in 697 B cells; 697 B-cell NF-kB luciferase reporter, 16 h; inhibition, % at 4 µM; actives 0.33% (n = 330,000); AID 435022; in the data active = inhibition above about 35%
Mdm2-MdmX inh: disrupts the human Mdm2-MdmX interaction; SaOS-2 split-luciferase Mdm2/MdmX complementation, luminescence; actives 3% (n = 330,000); inhibition, % at 8 µM; O15151+Q00987;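 active = inhibition of at least 50% at 8 µM in the primary screen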
Jurkat NFkB inh: inhibitors of the PMA/ionomycin-induced NF-kB reporter in Jurkat cells; actives 0.53% (n = 330,000); PMA/ionomycin-induced NF-kB luciferase reporter, luminescence; inhibition, % at 4 µM; in the data active = inhibition above about 50%
Mdm2 MdmX conf: human Mdm2/MdmX binding inhibition, confirmed; shares compounds with Mdm2-MdmX inh; luminescent assay; inhibition, % at 8 µM; actives 55% (n = 10,000); AID 489028; in the data active = inhibition above about 40%
FLuc counter: inhibits full-length luciferase, flagging false Mdm2/MdmX hits. shares compounds with Mdm2-MdmX inh. SaOS-2 full-length luciferase counterscreen, luminescence. inhibition, % at 8 µM. actives 77% (n = 6,200). AID 504607;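 active = mean inhibition at 8 µM reaching about 37%, which flags the compound as non-specific, limit read from the data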;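 also: p53-null SaOS-2 cells with luciferase driven by a doxycycline-inducible promoter; compound on cells about two nights before reading with doxycycline added after day one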
Numbers stand for hits. An excerpt weighted towards active compounds, which were near 3.8% of everything screened.

How did Fc1cccc(CCN2CCNC[C@@H]2Cc2ccccc2)c1 do in these assays?
A1 inh: inactive; NTR1 ag: inactive; Beta cell apopt: inactive; 697 NFkB inh: inactive; Mdm2-MdmX inh: inactive; Jurkat NFkB inh: inactive

How did Cc1cc(C)c(Cn2c(=O)n(CCCC(=O)NCc3ccco3)c(=O)c3sccc32)c(C)c1 do in these assays?
A1 inh: inactive; NTR1 ag: inactive; Beta cell apopt: inactive; 697 NFkB inh: inactive; Mdm2-MdmX inh: 51.3; Jurkat NFkB inh: inactive; Mdm2 MdmX conf: 40.5; FLuc counter: 80.1

How did CC(C)N(C(=O)COC(=O)c1ccccc1C(=O)c1ccc(Cl)c([N+](=O)[O-])c1)C(C)C do in these assays?
A1 inh: inactive; NTR1 ag: inactive; Beta cell apopt: inactive; 697 NFkB inh: inactive; Mdm2-MdmX inh: 82; Jurkat NFkB inh: inactive; Mdm2 MdmX conf: inactive

How did COc1ccccc1CN(C)C(=O)c1cc(-c2cc(OC)c(OC)c(OC)c2)nc2ccccc12 do in these assays?
A1 inh: inactive; NTR1 ag: inactive; Beta cell apopt: inactive; 697 NFkB inh: inactive; Mdm2-MdmX inh: 78; Jurkat NFkB inh: inactive; Mdm2 MdmX conf: 77; FLuc counter: 50

What do the screens show for `O=C(N/N=C/c1sc(N2CCOCC2)nc1-c1ccccc1)c1cccc(S(=O)(=O)N2CCOCC2)c1`?
A1 inh: inactive; NTR1 ag: inactive; Beta cell apopt: 113; 697 NFkB inh: inactive; Mdm2-MdmX inh: 76; Jurkat NFkB inh: inactive; Mdm2 MdmX conf: 70; FLuc counter: 43

What do the screens show for `COc1cccc(C2=CC(=O)CC(c3ccco3)C2)c1` (centres undefined)?
A1 inh: inactive; NTR1 ag: inactive; Beta cell apopt: inactive; 697 NFkB inh: inactive; Mdm2-MdmX inh: inactive; Jurkat NFkB inh: inactive

What do the screens show for `Cc1ccc2c(c1)N(C(=O)CCC(=O)NCc1cccnc1)CC(C)O2` (centres undefined)?
A1 inh: inactive; NTR1 ag: inactive; Beta cell apopt: inactive; 697 NFkB inh: inactive; Mdm2-MdmX inh: inactive; Jurkat NFkB inh: inactive

How did Cc1noc(C)c1C(=O)Nc1cccc(S(=O)(=O)N2CCOCC2)c1 do in these assays?
A1 inh: inactive; NTR1 ag: inactive; Beta cell apopt: inactive; 697 NFkB inh: inactive; Mdm2-MdmX inh: inactive; Jurkat NFkB inh: inactive

What do the screens show for `NS(=O)(=O)c1ccc(NC(=O)c2cc(-c3cccs3)nc3ccccc23)cc1`?
A1 inh: inactive; NTR1 ag: inactive; Beta cell apopt: inactive; 697 NFkB inh: inactive; Mdm2-MdmX inh: 87; Jurkat NFkB inh: inactive; Mdm2 MdmX conf: inactive

How did COC(=O)c1ccc(C2c3c(n[nH]c3C)C(=O)N2c2ccc(C)cc2)cc1 (centres undefined) do in these assays?
A1 inh: inactive; NTR1 ag: inactive; Beta cell apopt: inactive; 697 NFkB inh: inactive; Mdm2-MdmX inh: 74; Jurkat NFkB inh: inactive; Mdm2 MdmX conf: 47; FLuc counter: 43

How did Oc1ccccc1/C=N/Nc1nccnc1Cl do in these assays?
A1 inh: inactive; NTR1 ag: inactive; Beta cell apopt: 94; 697 NFkB inh: inactive; Mdm2-MdmX inh: 71; Jurkat NFkB inh: inactive; Mdm2 MdmX conf: 65; FLuc counter: inactive

What do the screens show for `Cc1ccc(CN2C(=O)C(=O)c3cc(C)ccc32)cc1`?
A1 inh: inconclusive; NTR1 ag: inactive; Beta cell apopt: inactive; 697 NFkB inh: inactive; Mdm2-MdmX inh: 67; Jurkat NFkB inh: inactive; Mdm2 MdmX conf: inactive

Results for COC(=O)[C@H](CC(C)C)NS(=O)(=O)N(Cc1ccccc1)[C@@H](CC(C)C)C(=O)OC ?
A1 inh: inactive; NTR1 ag: inactive; Beta cell apopt: inactive; 697 NFkB inh: inactive; Mdm2-MdmX inh: inactive; Jurkat NFkB inh: inactive

What do the screens show for `COC(=O)Cc1ccc(NC(=O)c2ccc(Br)o2)cc1`?
A1 inh: inactive; NTR1 ag: inactive; Beta cell apopt: inactive; 697 NFkB inh: inactive; Mdm2-MdmX inh: inactive; Jurkat NFkB inh: inactive

How did Cc1ccc2nc(N=C(N)N)nc(C)c2c1 do in these assays?
A1 inh: inactive; NTR1 ag: inactive; 697 NFkB inh: inactive; Mdm2-MdmX inh: 51.2; Jurkat NFkB inh: inactive; Mdm2 MdmX conf: 44.0; FLuc counter: 101.7

How did CCSc1nsc(NC(=O)Nc2cccc(F)c2)n1 do in these assays?
A1 inh: inactive; NTR1 ag: inactive; 697 NFkB inh: inactive; Mdm2-MdmX inh: 94.2; Jurkat NFkB inh: inactive; Mdm2 MdmX conf: 88.5; FLuc counter: inactive

How did COc1ccc(NC(=O)CN(C)C(=O)CNC(=O)c2ccc3c(c2)OCO3)cc1 do in these assays?
A1 inh: inactive; NTR1 ag: inactive; Beta cell apopt: inactive; 697 NFkB inh: inactive; Mdm2-MdmX inh: inactive; Jurkat NFkB inh: inactive

Results for CCc1ccc2[nH]c(=O)c(CN(CCCN3CCOCC3)C(=O)Nc3cccc(Cl)c3)cc2c1 ?
A1 inh: inactive; NTR1 ag: inactive; Beta cell apopt: inactive; 697 NFkB inh: inactive; Mdm2-MdmX inh: 50.1; Jurkat NFkB inh: inactive; Mdm2 MdmX conf: inactive

Results for COc1ccc(-c2cc(-c3ccccc3)c(C#N)c(SCC(=O)O)n2)cc1 ?
A1 inh: inactive; NTR1 ag: inactive; Beta cell apopt: inactive; 697 NFkB inh: inactive; Mdm2-MdmX inh: inactive; Jurkat NFkB inh: inactive

Results for O=C(NC(NC(=S)Nc1ccccc1)C(Cl)(Cl)Cl)c1cccc(Cl)c1 (centres undefined) ?
A1 inh: inactive; NTR1 ag: inactive; Beta cell apopt: 95; 697 NFkB inh: inactive; Mdm2-MdmX inh: 93; Jurkat NFkB inh: inactive; Mdm2 MdmX conf: 46; FLuc counter: 66

What do the screens show for `CCC(=O)Nc1ccc(C(=O)Cn2ncc(Cl)c(Cl)c2=O)cc1`?
A1 inh: inactive; NTR1 ag: inactive; Beta cell apopt: inactive; 697 NFkB inh: inactive; Mdm2-MdmX inh: 85.9; Jurkat NFkB inh: inactive; Mdm2 MdmX conf: 63.0; FLuc counter: 43.4

Results for Cc1cccc(CSC(=N)N)c1 ?
A1 inh: inactive; NTR1 ag: inactive; Beta cell apopt: inactive; 697 NFkB inh: inactive; Mdm2-MdmX inh: inactive; Jurkat NFkB inh: inactive

Results for COc1ccc(/C(N)=N/OC(=O)N2CCOCC2)cc1 ?
A1 inh: inactive; NTR1 ag: inactive; Beta cell apopt: inactive; 697 NFkB inh: inactive; Mdm2-MdmX inh: 62; Jurkat NFkB inh: inactive; Mdm2 MdmX conf: inactive

Results for Clc1ccc(-n2nnnc2Sc2ncnc3sccc23)cc1 ?
A1 inh: inactive; NTR1 ag: inactive; Beta cell apopt: inactive; 697 NFkB inh: inactive; Mdm2-MdmX inh: 90; Jurkat NFkB inh: inactive; Mdm2 MdmX conf: 74; FLuc counter: 43
